Measured values as given in the supplement of paper PMC10849652.
The full data set covers some 7,900 targets. This sample favours those with a hit. About 0.6% of all pairs of compound and target were hits.

Compound: C1=CC=C2C(=C1)C3=NNC4=CC=CC(=C43)C2=O
Assay: log2 fold change, soluble protein after heating vs DMSO (PISA); higher = thermal stabilisation; K562 cells, 10 uM, 30 min; active = over 0.2 and 3.5 SD of the protein, either way, in both replicates (recomputed)
Outline: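 K562 cells at 2×10^6 cells/mL were given 10 μM compound for 30 min. Aliquots then went through 3 min of heating across 48°C-58°C, were pooled, and were extracted in PBS with 0.5% NP-40 at 4°C, and the supernatant after 21,000xg for 90 min was quantified by TMTpro 16plex LC-MS/MS with channel sums equalised. Thermal stability relative to control samples, from duplicates, is given as log2 fold change.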

Chain of UniProt Q9C099 (Q9C099 whole entry, looked up): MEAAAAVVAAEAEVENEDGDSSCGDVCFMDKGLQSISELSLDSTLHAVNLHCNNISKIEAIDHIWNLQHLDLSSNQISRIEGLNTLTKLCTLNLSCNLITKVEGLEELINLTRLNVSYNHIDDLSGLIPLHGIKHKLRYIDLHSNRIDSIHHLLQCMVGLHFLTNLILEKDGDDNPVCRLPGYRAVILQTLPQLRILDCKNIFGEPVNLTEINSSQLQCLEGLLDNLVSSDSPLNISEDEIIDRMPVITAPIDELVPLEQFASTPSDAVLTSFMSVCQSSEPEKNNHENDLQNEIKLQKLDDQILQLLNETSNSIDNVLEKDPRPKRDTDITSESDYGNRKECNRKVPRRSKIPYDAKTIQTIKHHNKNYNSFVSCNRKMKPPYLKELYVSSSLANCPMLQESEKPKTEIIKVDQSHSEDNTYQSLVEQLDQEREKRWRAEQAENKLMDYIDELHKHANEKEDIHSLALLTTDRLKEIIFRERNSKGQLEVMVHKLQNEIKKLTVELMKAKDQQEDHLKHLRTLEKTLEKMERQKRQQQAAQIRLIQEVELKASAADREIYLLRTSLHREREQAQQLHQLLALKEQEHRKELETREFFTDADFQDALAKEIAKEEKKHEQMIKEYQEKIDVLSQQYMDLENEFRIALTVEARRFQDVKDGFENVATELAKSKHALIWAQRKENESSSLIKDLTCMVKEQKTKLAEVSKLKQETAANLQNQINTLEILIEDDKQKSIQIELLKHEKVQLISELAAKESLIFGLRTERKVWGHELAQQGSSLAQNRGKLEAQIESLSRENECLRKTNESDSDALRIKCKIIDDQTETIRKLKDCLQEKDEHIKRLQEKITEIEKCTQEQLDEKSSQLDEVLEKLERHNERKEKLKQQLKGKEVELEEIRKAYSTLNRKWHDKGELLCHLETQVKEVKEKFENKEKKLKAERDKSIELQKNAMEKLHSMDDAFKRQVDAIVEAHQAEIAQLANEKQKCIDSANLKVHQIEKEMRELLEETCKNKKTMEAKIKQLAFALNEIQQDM
Chain of UniProt Q9H1H9 (Q9H1H9 whole entry, looked up): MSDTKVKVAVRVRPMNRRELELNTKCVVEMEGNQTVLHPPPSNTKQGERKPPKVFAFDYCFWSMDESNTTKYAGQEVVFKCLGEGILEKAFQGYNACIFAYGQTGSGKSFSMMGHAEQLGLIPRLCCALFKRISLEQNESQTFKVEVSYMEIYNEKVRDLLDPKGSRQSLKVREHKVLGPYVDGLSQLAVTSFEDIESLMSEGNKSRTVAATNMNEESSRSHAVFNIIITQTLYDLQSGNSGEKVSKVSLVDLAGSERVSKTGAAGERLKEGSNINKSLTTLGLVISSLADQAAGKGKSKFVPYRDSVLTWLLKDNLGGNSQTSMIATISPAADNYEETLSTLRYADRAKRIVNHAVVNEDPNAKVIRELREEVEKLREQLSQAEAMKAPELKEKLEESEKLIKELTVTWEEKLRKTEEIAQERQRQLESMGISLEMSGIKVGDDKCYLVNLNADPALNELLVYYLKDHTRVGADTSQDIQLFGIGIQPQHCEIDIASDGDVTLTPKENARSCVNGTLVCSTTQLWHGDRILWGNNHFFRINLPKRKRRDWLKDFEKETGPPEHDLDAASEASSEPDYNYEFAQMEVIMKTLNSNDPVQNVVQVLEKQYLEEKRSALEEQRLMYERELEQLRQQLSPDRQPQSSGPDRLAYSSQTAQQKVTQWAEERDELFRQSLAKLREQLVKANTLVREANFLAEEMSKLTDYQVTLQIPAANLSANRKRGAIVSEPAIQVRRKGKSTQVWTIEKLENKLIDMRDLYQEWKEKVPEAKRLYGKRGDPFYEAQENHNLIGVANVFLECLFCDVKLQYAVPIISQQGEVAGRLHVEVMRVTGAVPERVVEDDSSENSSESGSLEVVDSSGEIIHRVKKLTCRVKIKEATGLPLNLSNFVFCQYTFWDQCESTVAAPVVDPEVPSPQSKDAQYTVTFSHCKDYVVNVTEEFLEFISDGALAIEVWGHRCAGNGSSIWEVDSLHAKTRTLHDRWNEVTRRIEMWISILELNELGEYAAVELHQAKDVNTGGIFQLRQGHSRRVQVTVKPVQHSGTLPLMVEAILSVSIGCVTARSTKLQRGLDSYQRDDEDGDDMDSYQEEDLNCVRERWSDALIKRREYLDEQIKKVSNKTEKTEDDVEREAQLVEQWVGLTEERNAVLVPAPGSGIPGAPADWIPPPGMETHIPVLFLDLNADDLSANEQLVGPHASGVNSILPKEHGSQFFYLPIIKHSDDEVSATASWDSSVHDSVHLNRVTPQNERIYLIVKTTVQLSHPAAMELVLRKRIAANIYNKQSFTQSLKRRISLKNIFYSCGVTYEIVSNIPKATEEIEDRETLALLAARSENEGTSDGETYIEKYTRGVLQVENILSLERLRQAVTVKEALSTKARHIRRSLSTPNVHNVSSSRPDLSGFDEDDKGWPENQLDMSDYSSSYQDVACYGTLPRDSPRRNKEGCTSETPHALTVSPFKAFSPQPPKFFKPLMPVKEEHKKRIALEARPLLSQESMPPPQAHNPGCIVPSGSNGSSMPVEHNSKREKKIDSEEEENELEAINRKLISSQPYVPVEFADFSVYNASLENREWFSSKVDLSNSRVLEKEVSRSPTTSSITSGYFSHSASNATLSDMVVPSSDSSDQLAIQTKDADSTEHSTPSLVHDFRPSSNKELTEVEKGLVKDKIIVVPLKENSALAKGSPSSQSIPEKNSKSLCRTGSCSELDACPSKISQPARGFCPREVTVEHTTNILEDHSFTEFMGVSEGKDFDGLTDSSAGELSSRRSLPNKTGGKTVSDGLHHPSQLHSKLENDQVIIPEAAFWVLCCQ
Chain of UniProt P24592 (P24592 whole entry, looked up): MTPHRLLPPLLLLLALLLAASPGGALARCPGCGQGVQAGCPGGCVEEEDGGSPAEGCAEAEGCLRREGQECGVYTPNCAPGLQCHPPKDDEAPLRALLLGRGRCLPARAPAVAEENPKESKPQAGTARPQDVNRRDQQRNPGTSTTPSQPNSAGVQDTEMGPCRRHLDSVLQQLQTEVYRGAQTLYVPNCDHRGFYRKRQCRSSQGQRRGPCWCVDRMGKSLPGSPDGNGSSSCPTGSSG
Chain of UniProt Q6NUT3 (Q6NUT3 whole entry, looked up): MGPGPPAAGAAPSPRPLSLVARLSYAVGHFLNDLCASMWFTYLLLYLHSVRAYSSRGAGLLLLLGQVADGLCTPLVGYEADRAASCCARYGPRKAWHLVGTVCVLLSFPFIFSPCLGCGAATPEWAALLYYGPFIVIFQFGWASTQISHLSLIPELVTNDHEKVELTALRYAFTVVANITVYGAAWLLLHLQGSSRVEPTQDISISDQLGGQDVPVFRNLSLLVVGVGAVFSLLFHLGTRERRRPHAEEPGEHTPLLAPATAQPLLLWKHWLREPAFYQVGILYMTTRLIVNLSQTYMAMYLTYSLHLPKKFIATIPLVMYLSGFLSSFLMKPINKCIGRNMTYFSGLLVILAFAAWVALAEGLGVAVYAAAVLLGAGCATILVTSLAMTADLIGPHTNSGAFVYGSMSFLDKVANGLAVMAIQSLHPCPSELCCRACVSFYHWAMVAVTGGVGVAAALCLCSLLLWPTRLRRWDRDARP
Chain of UniProt Q9Y573 (Q9Y573 whole entry, looked up): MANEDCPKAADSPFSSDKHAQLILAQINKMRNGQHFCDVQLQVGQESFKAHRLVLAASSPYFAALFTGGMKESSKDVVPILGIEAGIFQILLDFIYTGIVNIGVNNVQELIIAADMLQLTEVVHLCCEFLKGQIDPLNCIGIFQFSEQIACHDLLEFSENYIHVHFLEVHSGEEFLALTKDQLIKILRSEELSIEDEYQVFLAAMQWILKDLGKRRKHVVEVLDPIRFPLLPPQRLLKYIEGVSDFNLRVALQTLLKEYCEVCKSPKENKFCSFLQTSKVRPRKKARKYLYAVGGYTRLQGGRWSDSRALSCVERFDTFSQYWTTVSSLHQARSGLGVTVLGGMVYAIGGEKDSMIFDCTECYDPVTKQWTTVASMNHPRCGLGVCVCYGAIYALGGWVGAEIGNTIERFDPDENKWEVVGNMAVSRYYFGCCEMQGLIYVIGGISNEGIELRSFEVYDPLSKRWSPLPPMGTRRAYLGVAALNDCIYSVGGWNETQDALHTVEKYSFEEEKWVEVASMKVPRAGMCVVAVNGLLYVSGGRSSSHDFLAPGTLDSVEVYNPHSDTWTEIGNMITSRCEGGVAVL
Chain of UniProt P55082 (P55082 whole entry, looked up): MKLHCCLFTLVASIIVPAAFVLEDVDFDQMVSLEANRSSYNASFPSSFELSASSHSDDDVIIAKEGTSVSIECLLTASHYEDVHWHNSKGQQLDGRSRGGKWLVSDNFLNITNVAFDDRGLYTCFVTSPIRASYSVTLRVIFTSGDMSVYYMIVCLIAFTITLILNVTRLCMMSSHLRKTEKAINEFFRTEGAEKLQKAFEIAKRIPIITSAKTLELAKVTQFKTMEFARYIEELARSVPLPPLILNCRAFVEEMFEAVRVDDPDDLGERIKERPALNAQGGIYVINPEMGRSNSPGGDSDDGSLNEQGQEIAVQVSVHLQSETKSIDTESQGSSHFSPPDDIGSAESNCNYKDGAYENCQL
Chain of UniProt P43361 (P43361 whole entry, looked up): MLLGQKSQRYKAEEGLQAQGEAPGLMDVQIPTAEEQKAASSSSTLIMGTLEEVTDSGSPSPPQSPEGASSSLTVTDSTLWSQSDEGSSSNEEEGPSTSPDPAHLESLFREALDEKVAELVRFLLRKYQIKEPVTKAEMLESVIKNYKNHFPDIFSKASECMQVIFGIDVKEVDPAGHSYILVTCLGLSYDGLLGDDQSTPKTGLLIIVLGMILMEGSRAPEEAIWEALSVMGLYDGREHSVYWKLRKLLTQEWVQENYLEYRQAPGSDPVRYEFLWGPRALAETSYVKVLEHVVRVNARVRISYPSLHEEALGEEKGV
Chain of UniProt Q9NX70 (Q9NX70 whole entry, looked up): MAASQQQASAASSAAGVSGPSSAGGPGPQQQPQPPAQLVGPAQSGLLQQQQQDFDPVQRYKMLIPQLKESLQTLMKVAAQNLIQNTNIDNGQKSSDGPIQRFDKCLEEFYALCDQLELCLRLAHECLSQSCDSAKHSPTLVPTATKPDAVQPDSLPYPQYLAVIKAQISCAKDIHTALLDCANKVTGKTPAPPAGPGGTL

log2 fold change, inactive:
MED25 isoform 3 (UniProt Q71SY5) 0.057
MAPK14 (UniProt Q16539) 0.174
MAP2K5 (UniProt Q13163) -0.036
MAPK7 (UniProt Q13164) 0.14
IGFBP6 (UniProt P24592) -0.19
MFSD11 (UniProt O43934) -0.067
MAPRE3 isoform 2 (UniProt Q9UPY8) -0.073
KIZ (UniProt Q2M2Z5) -0.01
LRRCC1 (UniProt Q9C099) 0.123
MFSD12 isoform 3 (UniProt Q6NUT3) 0.024
IPP (UniProt Q9Y573) 0.139
MFAP3 (UniProt P55082) -0.142
IGFBP3 isoform 2 (UniProt P17936) -0.172
MAGEA8 (UniProt P43361) -0.098
MED29 (UniProt Q9NX70) -0.015
KIF13A isoform 4 (UniProt Q9H1H9) 0.021
MGRN1 isoform 2 (UniProt O60291) 0.073
